From PubChem BioAssay
TRPV1 potentiator – human TRPV1 potentiation. Q8NER1. potentiation, % at 8.33 µM. AID 540277. TRPV1-expressing cells, Fluo-8 calcium influx, capsaicin EC20 potentiation. 320,000 compounds, 0.02% hits; in the data active = potentiation above about 80%; inconclusive = between about 30% and that limit; also: 0% is about no effect
Target sequence (Q8NER1 whole entry, looked up): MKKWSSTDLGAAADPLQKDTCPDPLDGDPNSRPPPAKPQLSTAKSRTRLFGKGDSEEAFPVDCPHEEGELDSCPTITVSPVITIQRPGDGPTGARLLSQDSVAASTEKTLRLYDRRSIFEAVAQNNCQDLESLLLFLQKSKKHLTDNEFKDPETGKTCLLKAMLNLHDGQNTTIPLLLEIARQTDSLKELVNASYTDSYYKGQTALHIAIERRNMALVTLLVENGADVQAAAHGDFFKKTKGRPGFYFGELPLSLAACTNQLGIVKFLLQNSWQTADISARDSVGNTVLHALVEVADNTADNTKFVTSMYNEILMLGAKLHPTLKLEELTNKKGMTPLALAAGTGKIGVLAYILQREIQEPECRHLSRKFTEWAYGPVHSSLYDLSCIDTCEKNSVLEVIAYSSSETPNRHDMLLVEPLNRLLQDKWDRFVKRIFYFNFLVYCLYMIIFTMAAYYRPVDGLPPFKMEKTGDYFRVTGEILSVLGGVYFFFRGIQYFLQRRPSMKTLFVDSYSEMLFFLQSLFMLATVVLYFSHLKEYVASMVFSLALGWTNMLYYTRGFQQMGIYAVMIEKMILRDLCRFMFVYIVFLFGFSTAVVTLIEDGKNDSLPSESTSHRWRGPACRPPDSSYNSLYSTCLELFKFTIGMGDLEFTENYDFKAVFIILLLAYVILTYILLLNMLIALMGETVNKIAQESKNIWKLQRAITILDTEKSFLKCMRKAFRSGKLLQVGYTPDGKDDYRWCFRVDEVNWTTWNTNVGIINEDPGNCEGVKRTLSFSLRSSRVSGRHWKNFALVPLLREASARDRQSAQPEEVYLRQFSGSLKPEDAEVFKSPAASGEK
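Fluo-8 calcium influx in TRPV1-expressing cells, kinetic read (ex 480/em 520 nm). Compound added and read 3 min for agonist activity, followed by capsaicin at EC20 final and 2 min further read for enhancement.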
TRPV1 ag – human TRPV1 agonism; TRPV1-expressing cells, Fluo-8 calcium influx, agonist mode; activation, % at 8.33 µM; 320,000 compounds, 0.19% hits; in the data active = activation above about 80%; inconclusive = between about 30% and that limit; also: 0% is about no effect
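Cells expressing TRPV1 were dye-loaded with Fluo-8 and read kinetically: 10 s baseline, 3 min after compound (agonist portion), then 2 min after EC20 capsaicin (allosteric enhancer portion). Calcium-bound dye fluorescence at 480/520 nm.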
IMPase Li inh – membrane-permeable IMPase blocker, potentiated with lithium; CHO-M1 cells, IP1 TR-FRET (IP-One), carbachol + lithium; Potency, µM (top dose mostly 59.4 µM), for inactives: at the highest dose activity, negative = IMPase inhibition, actives largely listed as inhibitors; 210,000 compounds, 0.35% hits;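 also: IP1 builds up when IMPase is blocked and the TR-FRET signal falls; potency is read from the fitted curve at half-maximal effect; plate controls were basal vehicle for no effect and high inhibitor control for full effect; nearly all actives have a fitted effect of over 50% in size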
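CHO cells stably expressing M1 receptor (2000/well, cultured 16–30 h) treated 30 min at 37C with compound plus low lithium. Cytosolic IP1 by TR-FRET (665/620 ratio and 620 channel) after 10 min lysis; AC50 by Hill fit.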
AT treatment – potential ataxia-telangiectasia treatment | F2112 A-T fibroblasts, KAP-1 phosphorylation AlphaLISA; neocarzinostatin DNA damage 30 min before lysis | Potency, µM (highest dose often 57.5 µM), for the others: at the top dose activation, usual class: activators | 320,000 compounds, 0.19% hits | AID 485349; also: potency is read from the fitted curve at half-maximal effect; % of control where 0% means no effect; nearly all actives have a fitted effect of over 45% in size
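hTERT-immortalized A-T patient fibroblasts (F2112), 500 cells/well in OPTI-MEM, 1% FBS, got compounds for 60 min, then NCS for 30 min at 37C. Lysates were then assayed for phospho-KAP-1 by AlphaLISA (anti-pKAP1 donor, anti-KAP1 acceptor beads), 6 hr at 25C.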
* = called active by the depositor; ? = inconclusive; . = not tested or not shown; [ ] = remark or other dose. In the library only some 0.55% were active in any assay of this set; here they are far more common. Unless noted, calls follow the shape of the dose curve; as a rule, active = well fitted curve in the direction sought with a large enough effect; inconclusive = small, poorly fitted or top-dose-only effect, or another doubt; inactive = no such curve, though single readings can be large; an effect the other way counts as inactive or inconclusive.

SMILES	TRPV1 potentiator	TRPV1 ag	IMPase Li inh	AT treatment
COc1ccc(/C=C(\C#N)C(N)=O)c(OC)c1	.	.	-3%	.
COCCn1c(=O)c(-c2ccc(OC)cc2)nc2cnc(OC)nc21	.	.	-4%	.
COc1cc2oc(=O)c(Br)c(C)c2c(OC)c1OC	6	-2	13µM*	6%
c1ccc2c(c1)nc(N1CCCCC1)c1ccccc12	-4	8	.	14µM*
Cc1ccc(-n2c(=O)c(C#N)cc3c(=O)n4cccc(C)c4nc32)cc1	11	-13	10µM*	.
Cc1cccc2c1-c1sc(C(=O)N3CCCCC3)cc1CO2	2	88*	.	12%
CCOC(=O)Cc1csc(-n2sc3ccccc3c2=O)n1	-11	11	7.9µM*	.
COc1ccc(C(=O)COC(=O)c2ccc(NC(=O)c3ccccc3)cc2)cc1	0	7	11µM*	-2%
CS[C@@H](CC(=O)O)C(=O)O	.	.	-5%	.
NC(=S)NNC(=O)COc1ccccc1O	-14	1	.	16µM*
O=C(CC1CCCC1)N1CCCC(Nc2cccc(F)c2)C1 (centres undefined)	-11	84*	.	12%
CCC(C)Sc1ccc(-c2nc3ccc(C)cn3c2NCc2ccccc2)cc1OC (centres undefined)	30	88*	.	?
O=C(NC(Cc1ccccc1)C(=O)N1CCCCCC1)c1ccccc1 (centres undefined)	-23	6	.	19%
CC(=O)Nc1ccc(-c2cc(-c3ccc(NC(C)=O)cc3)nc(-c3ccc(NC(C)=O)cc3)n2)cc1	-7	0	?	1%
S=c1[nH]nc(-c2ccc3ccccc3n2)n1-c1cc(Cl)cc(Cl)c1	-7	-8	10µM*	-17%
COc1ccc2c(c1)C(=O)CC(O)(C(F)F)O2 (centres undefined)	-21	-2	.	12%
COc1ccc(NC2c3ncccc3C(=O)N2Cc2cccs2)cc1 (centres undefined)	-31	?	11%	-5%
O=C(O)c1ccc(C(=O)O)c(C(=O)Nc2ccc3c(c2)Cc2ccccc2-3)c1	.	.	-9%	.
CCCC(=O)c1ccc2c(c1)OCCO2	-10	4	23%[38.3 µM]	0%
O=C1NCCCC2c3c(cc(Br)c(O)c3Br)OC12N1CCOCC1 (centres undefined)	16	3	37%[38.3 µM]	20µM*
COC(=O)C1=C(C(=O)OC)[C@@H]2N(C)c3ccccc3[C@@]23C[C@@H](CO)N(C(=O)c2ccco2)C3=N1	.	.	-1%	.
O=C(C1=C(O)C(=O)N(CCN2CCOCC2)C1c1cccc(O)c1)c1cc2ccccc2o1 (centres undefined)	-6	2	.	-5%
COc1cc(C/C=C\c2ccccc2)c(OC)cc1O	.	.	11%	.
CC1(C)Oc2ccc3ccc(=O)oc3c2C(N2CCCCC2)C1O (centres undefined)	1	-3	31%[38.3 µM]	-11%
CCN(CC)S(=O)(=O)c1ccc(OC)c(NC(=O)COc2ccc3c(C)cc(=O)oc3c2)c1	-10	-2	6.3µM*	-2%
SMILES	TRPV1 potentiator	TRPV1 ag	IMPase Li inh	AT treatment
Cc1nc(NCCc2ccccc2)c2oc3ccccc3c2n1	-9	82*	47%[38.3 µM]	2%
Cc1cc2cc3c(cc2nc1SCC(=O)O)CCC3	13	-4	3.5µM*	2%
Cc1ccc(NC2CCCN(C(=O)CCC(=O)c3ccccc3)C2)cc1C (centres undefined)	4	92*	.	-4%
Cc1ccc(-c2cn(-c3ccc(OC(F)F)cc3)c3[n+]2CCCCC3)cc1	-9	-3	.	50%
CC(C)S	.	.	11%	.
COc1nc(NCCO)nc(Nc2ccccc2F)n1	110*	-3	1%	1%
Cc1cccc(-c2nnc(-c3ccc(N)cc3)o2)c1	7	-2	13µM*	10%
CCc1nc(Nc2cccc(F)c2)c2oc3ccccc3c2n1	12	?	.	19%
CC(C)(C)c1ccc(C(=O)Nc2cccc([N+](=O)[O-])c2)cc1	-2	84*	21%	-4%
CCCCn1c(SCC(=O)Nc2cc(C)on2)nc2ccccc2c1=O	-3	-1	5.6µM*	-2%
COc1ccc2nc(NCN3C(=O)c4ccccc4C3=O)sc2c1	.	.	-6%	.
C[C@H](NC(=O)OC(C)(C)C)C(=O)NCC1CCC(C(=O)N[C@@H](Cc2ccccc2)C(=O)O)CC1 (some centres undefined)	-17	6	.	3.5µM*
CCCCCCOC(=O)C1(O)CC2OC1(C)n1c3ccccc3c3c4c(c5c6ccccc6n2c5c31)C(=O)NC4 (centres undefined)	.	.	-5%	.
O=C(O)C1CC=CCC1C(=O)N1CCN(c2nc(-c3ccccc3Cl)c3cc(Br)ccc3n2)CC1 (centres undefined)	6	2	11µM*	-1%
Cc1cc(C(C)(C)C)cc(CNC2CCCCC2)c1O	.	.	-2%	.
CCOC(=O)c1ccc(NC(=O)/C=C/c2cccs2)cc1	2	84*	23%	-6%
Cc1cc(OCC(=O)Nc2cc(-c3nn4c(C)nnc4s3)ccc2C)ccc1Cl	.	.	28µM*	4%
CC(C)(C)c1ccc2c(c1)OC(C(=O)N/N=C\c1ccc[nH]1)CO2 (centres undefined)	9	?	.	-4%
CCN1/C(=C/C=C/c2oc3ccc(-c4ccccc4)cc3[n+]2CC)Oc2ccc(-c3ccccc3)cc21	?	105*	16%	20%
CCc1ccc(NC(=S)NC(=O)c2c(-c3ccccc3Cl)noc2C)cc1	24	8	.	-6%
CN(C)CC(O)Cn1c2ccc(Br)cc2c2cc(Br)ccc21 (centres undefined)	.	.	12%	.
COc1ccc(N2CCN(CCNC(=O)c3ccc4c(c3)[nH]c(=S)n3c5ccccc5nc43)CC2)cc1	-3	-2	14µM*	-7%
Brc1cc(Br)c2nc(-c3cccs3)ccc2c1	0	-2	10µM*	7%
C=CCc1cccc2cc(C(=O)NNC(=O)c3ccncc3)c(=O)oc12	-10	81*	9%	-6%
O=C(Nc1ccc(Cl)cc1)c1ccc(Br)cc1F	-6	83*	1%	1%
SMILES	TRPV1 potentiator	TRPV1 ag	IMPase Li inh	AT treatment
CCCCCCCCOC(=O)c1nc(Cl)c(Cl)c(N)c1Cl	?	1	-4%	32µM*
Cc1ccc2c(c1)[nH]c1c(N3CCN(Cc4ccccc4)CC3)ncnc12	-1	3	37%[38.3 µM]	11%
Oc1ccc(Cl)cc1C=Nc1cnc2ccccc2c1	.	.	-9%	.
Cc1cccc(N2CCN(C(=O)N3CCCCC3)CC2)c1C	-2	82*	4%	0%
O=C(O)c1cc(Cl)cc(Cc2cc(Cl)cc(C(=O)O)c2O)c1O	.	.	-2%	.
NC(C(=O)O)C(CC(=O)O)c1ccc(Cl)cc1 (centres undefined)	.	.	10%	.
COC(=O)c1cc(C)sc1NC(=O)C1CC=CCC1C(=O)O (centres undefined)	6	-2	11µM*	-2%
O=C(N/N=C/c1ccsc1)c1ccccn1	-26	27	-3%	2%
C[C@@]12C[C@H](O)C3[C@H](CCC4=CC(=O)CC[C@]43C)[C@H]1CC[C@@H]2c1csc(N)n1 (some centres undefined)	.	.	14%	.
NS(=O)(=O)c1ccc(NC(=O)c2ccc3c(c2)CCCC3)cc1	-5	92*	.	1%
C=CCc1cccc2cc(C(=O)Nc3cccc(C(=O)O)c3)c(=O)oc12	-2	-2	.	8%
